PubChem BioAssay
For some of these results: Potency and affinity values are given separately. Activity calls are given as the source filed them. Unless noted, no rule for the calls is given here.

Key:
[1] = antimalarial activity against Dd2 strain (AID 2302;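 active = growth inhibition above 50% at the single 2 µM test dose, taken to imply half-maximal potency below 2 µM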;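 also: 0% = DMSO untreated growth and 100% = chloroquine plus artemisinin killed control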); details: P. falciparum Dd2 in RBCs, LDH growth readout, 72 h; at 2 µM; stronger effect = higher value
[2] = human hepatoma cell viability loss – ATP luminescence, cytotoxicity control for P. falciparum antimalarial project, primary screen (AID 2303;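 active = inhibition above 50%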;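 also: 0% = DMSO wells and 100% = digitonin-killed cells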); details: HepG2 viability, 24-48 h, at 10 µM, stronger effect = higher value
[3] = target: L-lactate dehydrogenase (Plasmodium falciparum (isolate CDC / Honduras)) (UniProt Q27743); test: PfLDH activity inhibition – cell lysate, 3D7 strain, counter-screen for P. falciparum growth inhibition project (AID 2304);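 also: 0% = vehicle and 100% = reference inhibitor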; details: P. falciparum 3D7 crude extract, LDH APAD/NBT absorbance; at 2 µM; stronger effect = higher value
[4] = inhibition of 3D7 malaria parasite growth – strain 3D7 (AID 2306);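 also: 0% = DMSO wells and 100% = chloroquine plus artemisinin control wells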; details: P. falciparum 3D7 erythrocytic growth, LDH absorbance, 72 h; at 2 µM; stronger effect = higher value
[5] = target: Calcium-dependent protein kinase 1 (Plasmodium falciparum (isolate 3D7)) (UniProt P62344); test: PfCDPK1 kinase inhibitors, biochemical, TCAMS library (AID 1159585; cut-off not given, nearly all actives have IC50 up to about 0.98 µM;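 also: inhibitors leave more ATP so luminescence rises with inhibition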); details: recombinant PfCDPK1, Kinase-Glo ATP depletion luminescence
[6] = target: Plasmodium falciparum protein kinase 6 (PK6, PF3D7_1337100) (UniProt Q8IDW1); test: PfPK6 kinase inhibitors, biochemical, TCAMS library (AID 1159586); details: recombinant PfPK6, Kinase-Glo ATP depletion luminescence
[7] = target: Protein kinase 7 (PK7), Plasmodium falciparum 3D7 (PF3D7_0213400) (UniProt Q7YTF7); test: inhibition of Plasmodium PK7 catalytic activity – biochemical, TCAMS antimalarial set, Kinase-Glo luminescence (AID 1159587); details: recombinant PfPK7, Kinase-Glo ATP depletion luminescence
[8] = target: Calcium-dependent protein kinase 4 (Plasmodium falciparum (isolate 3D7)) (UniProt Q8IBS5); test: PfCDPK4 kinase inhibitors, biochemical, TCAMS library (AID 1159588; cut-off not given, nearly all actives have IC50 up to about 0.91 µM); details: recombinant PfCDPK4, Kinase-Glo ATP depletion luminescence
Chain of Calcium-dependent protein kinase 4 (Plasmodium falciparum (isolate 3D7)) (Q8IBS5 whole entry, looked up): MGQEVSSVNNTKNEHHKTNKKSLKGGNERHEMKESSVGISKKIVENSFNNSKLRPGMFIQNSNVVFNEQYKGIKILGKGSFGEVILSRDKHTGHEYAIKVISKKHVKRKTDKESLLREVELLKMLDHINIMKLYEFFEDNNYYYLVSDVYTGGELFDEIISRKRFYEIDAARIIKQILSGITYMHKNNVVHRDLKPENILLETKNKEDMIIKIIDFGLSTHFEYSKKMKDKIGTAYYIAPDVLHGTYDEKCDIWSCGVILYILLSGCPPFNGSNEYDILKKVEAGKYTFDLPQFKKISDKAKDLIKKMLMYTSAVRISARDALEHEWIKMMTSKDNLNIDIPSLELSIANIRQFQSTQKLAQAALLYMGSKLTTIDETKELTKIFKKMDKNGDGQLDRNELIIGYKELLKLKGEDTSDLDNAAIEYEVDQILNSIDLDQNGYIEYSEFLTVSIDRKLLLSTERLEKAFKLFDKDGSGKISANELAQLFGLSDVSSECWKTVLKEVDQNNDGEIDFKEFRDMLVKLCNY

Chain of Plasmodium falciparum protein kinase 6 (PK6, PF3D7_1337100) (Q8IDW1 1-305): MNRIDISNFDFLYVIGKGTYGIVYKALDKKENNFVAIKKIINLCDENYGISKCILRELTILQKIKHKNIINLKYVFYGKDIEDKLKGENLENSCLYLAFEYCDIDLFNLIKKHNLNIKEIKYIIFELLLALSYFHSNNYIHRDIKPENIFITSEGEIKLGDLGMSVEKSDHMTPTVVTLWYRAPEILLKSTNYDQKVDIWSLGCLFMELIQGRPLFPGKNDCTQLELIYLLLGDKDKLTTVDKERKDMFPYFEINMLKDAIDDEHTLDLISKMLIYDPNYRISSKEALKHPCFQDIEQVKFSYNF
Chain of Calcium-dependent protein kinase 1 (Plasmodium falciparum (isolate 3D7)) (P62344 whole entry, looked up): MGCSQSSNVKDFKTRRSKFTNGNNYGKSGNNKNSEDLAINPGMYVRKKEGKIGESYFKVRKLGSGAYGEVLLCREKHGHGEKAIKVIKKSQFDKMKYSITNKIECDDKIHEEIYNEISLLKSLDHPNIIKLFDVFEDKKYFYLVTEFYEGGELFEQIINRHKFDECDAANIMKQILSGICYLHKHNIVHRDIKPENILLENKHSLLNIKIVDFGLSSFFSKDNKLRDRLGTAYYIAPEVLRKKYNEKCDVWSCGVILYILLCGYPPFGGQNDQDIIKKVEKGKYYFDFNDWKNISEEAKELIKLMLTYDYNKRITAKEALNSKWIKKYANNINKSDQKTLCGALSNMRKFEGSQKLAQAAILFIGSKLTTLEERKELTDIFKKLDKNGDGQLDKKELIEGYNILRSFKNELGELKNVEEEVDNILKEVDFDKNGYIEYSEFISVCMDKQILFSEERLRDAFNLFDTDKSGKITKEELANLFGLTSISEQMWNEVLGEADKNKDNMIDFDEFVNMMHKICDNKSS
Chain of L-lactate dehydrogenase (Plasmodium falciparum (isolate CDC / Honduras)) (Q27743 whole entry, looked up): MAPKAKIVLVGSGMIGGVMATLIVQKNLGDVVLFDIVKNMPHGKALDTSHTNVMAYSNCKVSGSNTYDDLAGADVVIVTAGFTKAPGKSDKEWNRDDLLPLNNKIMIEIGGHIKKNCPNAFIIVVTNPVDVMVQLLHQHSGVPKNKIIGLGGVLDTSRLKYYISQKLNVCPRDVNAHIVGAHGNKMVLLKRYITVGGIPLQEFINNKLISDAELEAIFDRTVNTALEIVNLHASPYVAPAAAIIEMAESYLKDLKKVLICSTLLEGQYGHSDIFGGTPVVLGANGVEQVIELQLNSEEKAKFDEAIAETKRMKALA
Chain of Protein kinase 7 (PK7), Plasmodium falciparum 3D7 (PF3D7_0213400) (Q7YTF7 1-343): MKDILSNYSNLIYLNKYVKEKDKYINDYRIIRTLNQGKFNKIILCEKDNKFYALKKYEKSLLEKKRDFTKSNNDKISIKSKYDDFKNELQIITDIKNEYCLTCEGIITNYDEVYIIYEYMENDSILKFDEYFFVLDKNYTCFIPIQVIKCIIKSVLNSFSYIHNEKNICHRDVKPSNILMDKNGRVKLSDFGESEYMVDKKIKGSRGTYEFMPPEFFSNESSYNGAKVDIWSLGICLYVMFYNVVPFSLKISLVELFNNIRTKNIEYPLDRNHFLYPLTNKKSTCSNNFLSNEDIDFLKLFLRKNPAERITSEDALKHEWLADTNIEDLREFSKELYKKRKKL

CN1CCC(NCc2cccc(-c3ccc(S(=O)(=O)NCCN4CCCC4)c(F)c3)c2)CC1
active: growth inhibition [4] 91%
inactive: growth inhibition [1] -4% | inhibition [2] 14% | inhibition [3] 2% | outcome [5] | outcome [6] | outcome [7] | outcome [8]

CN1CCN(c2ccnc3ccc(NC(=O)Nc4cccc5c(C#N)cccc45)cc23)CC1
active: growth inhibition [4] 91%
inactive: growth inhibition [1] 40% | inhibition [2] -6% | inhibition [3] 8% | outcome [5] | outcome [6] | outcome [7] | outcome [8]

N[C@@H](COc1cccc2c(-c3ccncc3)c(-c3cccc(NC(=O)Nc4ccccc4)c3)nn12)c1ccccc1
active: growth inhibition [1] 71% | growth inhibition [4] 101%
inactive: inhibition [2] 9% | inhibition [3] 2% | outcome [5] | outcome [6] | outcome [7] | outcome [8]

O=C(CCCCCNC(=O)c1ccc(O)c(-c2ccc(Cl)c(Cl)c2)c1)NCCN1CCOCC1
active: growth inhibition [4] 95%
inactive: growth inhibition [1] 0% | inhibition [2] -7% | inhibition [3] -3% | outcome [5] | outcome [6] | outcome [7] | outcome [8]

CS(=O)(=O)N(CC(O)Cn1c2ccc(Cl)cc2c2cc(Cl)ccc21)c1ccccc1 (centres undefined)
inactive: inhibition [2] 2% | inhibition [3] 0% | outcome [5] | outcome [6] | outcome [7] | outcome [8]
active: growth inhibition [1] 98% | growth inhibition [4] 101%

CCCCCCCCc1c(C)[nH]c(C)c(Br)c1=O
inactive: inhibition [2] -5% | inhibition [3] 7% | outcome [5] | outcome [6] | outcome [7] | outcome [8]
active: growth inhibition [1] 92% | growth inhibition [4] 96%

O=C(c1cccc(Cl)c1)N1CCN(c2ccc([N+](=O)[O-])c(NC3CC3)c2)CC1
active: growth inhibition [1] 79% | growth inhibition [4] 100%
inactive: inhibition [2] 11% | inhibition [3] 4% | outcome [5] | outcome [6] | outcome [7] | outcome [8]

CCN1CCN(Cc2ccc3nc(-c4cc(C)n(Cc5cc(Cl)ccc5OCc5ccccc5)n4)[nH]c3c2)CC1
active: growth inhibition [1] 97% | growth inhibition [4] 102%
inactive: inhibition [2] 11% | inhibition [3] 2% | outcome [5] | outcome [6] | outcome [7] | outcome [8]

CCc1ccc(CN2CCC(C(=O)Nc3ccc(-c4nc5ccccc5[nH]4)cc3)CC2)o1
inactive: inhibition [2] 29% | inhibition [3] -4% | outcome [5] | outcome [6] | outcome [7] | outcome [8]
active: growth inhibition [1] 94% | growth inhibition [4] 99%

COc1cc(Cl)c(C)cc1-n1cc(C(=O)c2cc(Br)ccc2O)cc(C#N)c1=O
inactive: growth inhibition [1] 35% | inhibition [2] 3% | inhibition [3] -3% | outcome [5] | outcome [6] | outcome [7] | outcome [8]
active: growth inhibition [4] 95%

COc1cccc(CN2CCCN(Cc3cccc(NC(=O)c4ccc(-c5ccccc5)cc4)c3)CC2)c1
inactive: growth inhibition [1] 8% | inhibition [2] 35% | inhibition [3] -1% | outcome [5] | outcome [6] | outcome [7] | outcome [8]
active: growth inhibition [4] 86%

Cc1cc(NC(=O)c2cccs2)ccc1OC1CCN(Cc2ccc(F)cc2)C1 (centres undefined)
active: growth inhibition [1] 92% | growth inhibition [4] 95%
inactive: inhibition [2] 0% | inhibition [3] 0% | outcome [5] | outcome [6] | outcome [7] | outcome [8]

COc1cc(C2NCC3(CCOCC3)c3cc4c(cc32)OCCO4)cc(OC)c1OC (centres undefined)
inactive: growth inhibition [1] 2% | inhibition [2] 24% | inhibition [3] -5% | outcome [5] | outcome [6] | outcome [7] | outcome [8]
active: growth inhibition [4] 95%

Fc1c(CNCC2CCN(CC3CCCCC3)CC2)cccc1C(F)(F)F
inactive: growth inhibition [1] 7% | inhibition [2] 35% | inhibition [3] 3% | outcome [5] | outcome [6] | outcome [7] | outcome [8]
active: growth inhibition [4] 93%

COc1ccc(NC(=O)[C@H](CC(C)C)Nc2cc(C)nc(NCCc3ccc(F)cc3)n2)cc1
active: growth inhibition [1] 79% | growth inhibition [4] 100%
inactive: inhibition [2] 1% | inhibition [3] -3% | outcome [5] | outcome [6] | outcome [7] | outcome [8]

CN1CCC(NC(=O)c2cc(Oc3ccc4c(c3)CCN4C(=O)Nc3cccc(C(F)(F)F)c3)ccn2)CC1
inactive: growth inhibition [1] 17% | inhibition [2] 16% | inhibition [3] -3% | outcome [5] | outcome [6] | outcome [7] | outcome [8]
active: growth inhibition [4] 92%

O=C(NC1CCN(Cc2ccccc2)CC1)c1ccc(-c2nc3cc(Cl)c(Cl)cc3[nH]2)c(F)c1
inactive: inhibition [2] 4% | inhibition [3] -2% | outcome [5] | outcome [6] | outcome [7] | outcome [8]
active: growth inhibition [1] 83% | growth inhibition [4] 101%

COc1ccc2ccccc2c1C=NNc1cc(C)nc2cc(C(F)(F)F)ccc12
inactive: growth inhibition [1] 4% | inhibition [2] 1% | inhibition [3] 0% | outcome [5] | outcome [6] | outcome [7] | outcome [8]
active: growth inhibition [4] 92%

CC(=O)Nc1ccc(CN(Cc2ccc(F)cc2)Cc2cccc(Oc3ccccc3)c2)cc1
inactive: inhibition [2] -8% | inhibition [3] 6% | outcome [5] | outcome [6] | outcome [7] | outcome [8]
active: growth inhibition [1] 82% | growth inhibition [4] 88%

CCN(CC)CCNc1ccnc2c3ccccc3n(C)c12
inactive: inhibition [2] 14% | inhibition [3] -4% | outcome [5] | outcome [6] | outcome [7] | outcome [8]
active: growth inhibition [1] 99% | growth inhibition [4] 101%

O=C(Nc1cccc(F)c1)c1ccc(C(=O)NC2CCN(CC3CCCCC3)C2)cc1 (centres undefined)
inactive: growth inhibition [1] 15% | inhibition [2] 16% | inhibition [3] -3% | outcome [5] | outcome [6] | outcome [7] | outcome [8]
active: growth inhibition [4] 96%

CC1CC(C)CN(S(=O)(=O)c2cc(C(=O)Nc3cccc([N+](=O)[O-])c3)ccc2Br)C1 (centres undefined)
inactive: inhibition [2] 1% | inhibition [3] -5% | outcome [5] | outcome [6] | outcome [7] | outcome [8]
active: growth inhibition [1] 68% | growth inhibition [4] 101%

OCCOCn1cnc2cnc(N[C@H]3OC[C@H](O)[C@@H](O)[C@@H]3O)nc21
inactive: growth inhibition [1] -2% | inhibition [2] 42% | inhibition [3] 0% | outcome [5] | outcome [6] | outcome [7] | outcome [8]
active: growth inhibition [4] 82%

O=C(Nc1ccc(-c2nc3ccccc3[nH]2)cc1)c1cncc(Br)c1
active: growth inhibition [4] 95%
inactive: growth inhibition [1] 49% | inhibition [2] 35% | inhibition [3] 1% | outcome [5] | outcome [6] | outcome [7] | outcome [8]

NC(N)=Nc1nc(-c2cccc(NC(=O)NCc3cccc4ccccc34)c2)cs1
inactive: growth inhibition [1] 32% | inhibition [2] 14% | inhibition [3] 5% | outcome [5] | outcome [6] | outcome [7] | outcome [8]
active: growth inhibition [4] 101%

Nc1nc(N)c2c(ccc3c2ccn3CCCF)n1
active: inhibition [2] 61% | growth inhibition [4] 94%
inactive: growth inhibition [1] 0% | inhibition [3] 0% | outcome [5] | outcome [6] | outcome [7] | outcome [8]

CCOC(=O)CN(c1ccc(Br)cc1OCCOc1cc(Br)ccc1N(CC(=O)OCC)C(C)C(=O)OCC)C(C)C(=O)OCC (centres undefined)
inactive: growth inhibition [1] 6% | inhibition [2] -15% | inhibition [3] 6% | outcome [5] | outcome [6] | outcome [7] | outcome [8]
active: growth inhibition [4] 94%

Nc1ccc(-c2ccc3ccnc(N)c3c2)cn1
active: growth inhibition [1] 100% | growth inhibition [4] 101%
inactive: inhibition [2] 43% | inhibition [3] 3% | outcome [5] | outcome [6] | outcome [7] | outcome [8]

CCOC(=O)c1ccc(-n2c(C)cc(C=C3SC(=Nc4ccccc4)N(C4CCCC4)C3=O)c2C)cc1
active: growth inhibition [1] 61% | growth inhibition [4] 98%
inactive: inhibition [2] 2% | inhibition [3] 0% | outcome [5] | outcome [6] | outcome [7] | outcome [8]

CCc1[nH]nc(C(=O)Nc2cccc(N3CCCC3)c2)c1C
inactive: inhibition [2] 15% | inhibition [3] 1% | outcome [5] | outcome [6] | outcome [7] | outcome [8]
active: growth inhibition [1] 52% | growth inhibition [4] 81%

Nc1ncnc2c1ncn2C(CO)Cc1ccc(O)cc1 (centres undefined)
active: growth inhibition [4] 93%
inactive: growth inhibition [1] 0% | inhibition [2] -5% | inhibition [3] -2% | outcome [5] | outcome [6] | outcome [7] | outcome [8]

Nc1nc(N)c2c(ccc3c2ccn3CCCCO)n1
active: inhibition [2] 61% | growth inhibition [4] 93%
inactive: growth inhibition [1] 49% | inhibition [3] -2% | outcome [5] | outcome [6] | outcome [7] | outcome [8]

CCN(CC)CC(O)CNc1c2ccc([N+](=O)[O-])cc2nc2cc(OC)c(OC)cc12 (centres undefined)
inactive: inhibition [3] -4% | outcome [5] | outcome [6] | outcome [7] | outcome [8]
active: growth inhibition [1] 100% | inhibition [2] 78% | growth inhibition [4] 100%

NC(=Nc1nc(-c2ccccn2)cc2ccccc12)c1cccc(Cl)c1
inactive: inhibition [3] 0% | outcome [5] | outcome [6] | outcome [7] | outcome [8]
active: growth inhibition [1] 99% | inhibition [2] 54% | growth inhibition [4] 101%

CCc1ccc(CN(Cc2ccc(C)cc2)Cc2ccc(NC(C)=O)cc2)cc1
inactive: inhibition [2] 6% | inhibition [3] -1% | outcome [5] | outcome [6] | outcome [7] | outcome [8]
active: growth inhibition [1] 79% | growth inhibition [4] 89%

O=C(Nc1cccc(CN2CCN(C(=O)c3ccccc3)CC2)c1)c1cccs1
inactive: inhibition [2] 15% | inhibition [3] 1% | outcome [5] | outcome [6] | outcome [7] | outcome [8]
active: growth inhibition [1] 97% | growth inhibition [4] 95%

O=C(Nc1ccc(OC2CCN(Cc3ccco3)C2)c(Cl)c1)c1ccc2ncccc2c1 (centres undefined)
active: growth inhibition [4] 92%
inactive: growth inhibition [1] 42% | inhibition [2] 1% | inhibition [3] -6% | outcome [5] | outcome [6] | outcome [7] | outcome [8]

O=c1[nH]c(NCCCNCc2cc3c(Cl)cc(Cl)cc3[nH]2)nc2ccccc12
active: growth inhibition [4] 91%
inactive: growth inhibition [1] 4% | inhibition [2] 10% | inhibition [3] -3% | outcome [5] | outcome [6] | outcome [7] | outcome [8]
